# G9a inh: inhibitors of human histone lysine methyltransferase G9a; Potency, µM (titrated, usually from 102 µM), usual class: inhibitors; 350,000 tested, 8.8% active; G9a H3K9 monomethylation, AlphaScreen, 2 h; note: nearly all actives have a fitted effect of over 75% in size
#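 Using a bead-based AlphaScreen, monomethylated H3K9 product from 2 h room-temperature reactions (G9a 20 nM, peptide 500 nM, SAM 20 uM) was detected with 0.5 ug/mL rabbit anti-H3K9me1 antibody.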
# JMJD2A Tudor inh: blocks the human JMJD2A Tudor domain; O75164; AlphaScreen JMJD2A-Tudor / H3K4me3 peptide binding; Potency, µM (titrated, usually from 114 µM), hits mostly inhibitors; 390,000 tested, 4.4% active; note: nearly all actives have a fitted effect of over 50% in size
# GLS inhibitor: inhibitors of human glutaminase (GLS) | O94925 | GLS enzymatic activity, qHTS titration | Potency, µM (highest dose often 45.5 µM), usual class: inhibitors | 410,000 tested, 0.21% active | AID 624170
#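 Assay buffer: 45 mM KH2PO4 pH 8.2, 0.02% Tween-20. hKGA acts on L-glutamine (1 mM solution added); product glutamate is reported by an oxidase/peroxidase Amplex Red coupling, with fluorescence taken at baseline and 30 min.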
# HP1b binding inh: inhibitors of HP1-beta chromodomain binding to methylated histone tails | AlphaScreen HP1-beta / biotin-H3K9me3 peptide binding | Potency, µM (series often up to 114 µM), most hits filed as inhibitors | 390,000 tested, 0.56% active | AID 540317 | P83916; note: nearly all actives have a fitted effect of over 70% in size
#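 Compound inhibition of the preformed complex between 50 nM HP1-beta and 50 nM biotinylated H3K9me3 peptide was read by AlphaScreen. Buffer was PBS pH 7.4 with 0.01% Tween-20. Incubations ran 30 min at room temperature, with 10 ug/mL donor/acceptor beads.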
# BAZ2B inh: inhibitors of human BAZ2B bromodomain; AlphaScreen BAZ2B-H3K14Ac peptide displacement; Potency, µM (titrated, usually from 114 µM), most hits filed as inhibitors; 360,000 tested, 4.4% active; note: nearly all actives have a fitted effect of over 60% in size
#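 BAZ2B (50 nM) with biotin-H3(5-23)K14Ac peptide (50 nM) in PBS pH 7.4, 0.01% Tween-20, preformed 30 min, then compound 30 min at room temperature; top concentration 110uM. AlphaScreen streptavidin donor/nickel chelate acceptor beads (10 ug/mL final), 20 min dark, signal read.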
# Hits are given with their value; – = inactive; ? = inconclusive; · = not tested or not shown; ! = not active in a repeat; [ ] = remark or other dose. The list is not random: actives were taken first. Their share in the collection is about 10%. Calls come from the whole dose curve; as a rule, active = well fitted curve in the direction sought with a large enough effect; inconclusive = small, poorly fitted or top-dose-only effect, or another doubt; inactive = no such curve, though single readings can be large; an effect the other way counts as inactive or inconclusive.
SMILES,G9a inh,JMJD2A Tudor inh,GLS inhibitor,HP1b binding inh,BAZ2B inh
Cc1ccc(CN2C(=O)c3ccccc3Sc3ccc(C(=O)NC4CCCCC4)cc32)cc1,–,–,–,–,–
O=c1c2ccccc2c(C=Nc2cccc(S(=O)(=O)NCc3ccco3)c2)c(O)n1-c1ccc(Cl)cn1,28µM,–,–,–,–
Nc1ccc(Nc2ccccc2)c(Cl)c1,?,?,–,?,50.1µM
CNC(=O)COC(=O)/C=C/c1nc2ccccc2s1,–,–,–,–,–
CCC(=O)Nc1ccc(N2CCCCC2)c(C(=O)Nc2ccc(OC)cc2)c1,–,?,–,–,–
O=C(NCC(c1ccco1)N1CCCC1)c1cccc(S(=O)(=O)N2CCOCC2)c1 (configuration not stated),–[2.33 µM],–,–,–,–
CN(C)Cc1ccccc1-c1cccc2nccn12,·,·,–,·,·
Cc1cc(C)n2c(Br)c(CN3CCCC(C)C3)nc2n1 (configuration not stated),–,–,–,–,–
CCN(CC)S(=O)(=O)c1cc(NC(=O)CNc2cccc(S(=O)(=O)N3CCCC3)c2)ccc1C,?,–,–,–,–
Nc1c(C(=O)Nc2ccccc2)sc2nc(-c3ccco3)ccc12,11µM,–,–,–,–
COc1cccc(C(c2nnnn2Cc2ccco2)N2CCN(Cc3ccccc3)CC2)c1OC (configuration not stated),–[12.7 µM],–,–,–,50µM
N#CC1=C(N)SC(N)=C(C#N)C1c1c(Cl)cccc1Cl,11.2µM,?,–,–,?
Cc1c(C(=O)OCC(C)C)[nH]c2c1C(=O)CC(c1ccco1)C2 (configuration not stated),40µM,?,–,–,50µM
CCc1ccc(C2CC(=O)Oc3c2c(=O)n(C)c2ccccc32)cc1 (configuration not stated),–,–,–,–,–
C=CCn1c(SCC(=O)Nc2ccc(C)cc2C)nnc1-c1cccnc1,–,–,–,–,–
CCc1ccc2[nH]c(=O)c(CN(Cc3ccccc3)Cc3nnnn3Cc3ccco3)cc2c1,10µM,?,–,–,–
COc1cccc(NC(=O)C2CCN(S(=O)(=O)c3cccc4nonc34)CC2)c1,–,–,–,–,–
CCOc1ccc(NC(=O)c2cc(=O)[nH]c3ccccc23)cc1,·,–,–,–,56µM
CCC(=O)N(Cc1cc(=O)[nH]c2ccccc12)c1cccc(C)c1,10µM,79.4µM,–,–,–
Cc1ccc(NC(=O)C2CCCN(c3nnc(-n4c(C)ccc4C)s3)C2)c(C)c1 (configuration not stated),–,–,–,–,–
CCOC(=O)/C(N=Nc1ccc2c(c1)OCO2)=C(\C)O,?,50µM,?,–,?
COc1ccc(/C=N/Nc2cc(N(C)C)nc(N(C)C)n2)cc1,4.47µM,?,–,?,50.1µM
Cc1oc(-c2ccc(C(=O)NCc3ccccc3F)cc2)nc1COc1ccccc1,–,–,–,–,–
Cc1cccc(NC(=O)Cn2c(=O)n(Cc3ccc4c(c3)OCO4)c(=O)c3ccccc32)c1,–,–,–,–,–
Cc1ccc(NC(=O)Cc2nnc(SCC(=O)c3ccc(Br)cc3)n2C)cc1,–,–,–,–,–
SMILES,G9a inh,JMJD2A Tudor inh,GLS inhibitor,HP1b binding inh,BAZ2B inh
Fc1ccccc1NC(=S)Nc1cccc2cnccc12,17.8µM,–,–,–,–
CCc1cccc(OCCCCNCCOC)c1,7.94µM,7.08µM,–,?,·
Cn1c(/N=C/c2cccs2)nc2ccccc21,–[12.7 µM],–,–,–,–
COc1ccc(N=C2C(=O)Nc3c(C)cccc32)cc1,50µM,?,–,–,?
Cc1oc(-c2ccc(C(=O)Nc3cc(F)ccc3F)cc2)nc1COc1ccccc1,–,–,–,–,–
COc1ccccc1N1CCN(C(=O)C(CCSC)NS(=O)(=O)c2ccc3c(c2)oc(=O)n3C)CC1 (configuration not stated),–,–,–,–,–
CCOC(=O)c1[nH]c(C)c(CCC(=O)Nc2ccccc2OCC)c1C,–,–,–,–,–
CC(=O)N1CCc2c(sc(NC(=O)c3cccc(N4C(=O)CCC4=O)c3)c2C(N)=O)C1,45µM,–,–,–,–
C/C(=N\NC(=O)c1ccccc1OCc1ccc(F)cc1)c1ccccn1,–[12.7 µM],–,–,–,–
C#Cc1cccc(Nc2nc(NCc3ccccc3)nc3ccsc23)c1,·,·,–,·,·
Cn1c(C(=O)N2CCN(Cc3ccccc3)CC2)cc2c(=O)n(C)c3ccccc3c21,45µM,?,–,–,–
COc1ccc(NC(=O)CCc2nnc3n(Cc4ccccc4Cl)c(=O)c4ccccc4n23)cc1,–,–,–,–,–
CCOC(=O)[C@H](CCc1ccccc1)N[C@@H](C)C(=O)N1CCC[C@H]1C(=O)O,–,50µM!,–,–,–
O=C(NCc1ccco1)C1CCN(c2nc3ccccc3n2Cc2ccc(F)cc2)CC1,79µM,?,–,–,?
CN(C)c1ccc(N2C(=O)CSC2=S)cc1,?,40µM,–,?,40µM
O=C(c1nnsc1S(=O)c1ccc(Cl)cc1)N1CCOCC1 (configuration not stated),31.6µM,7.08µM,–,?,–
O=[N+]([O-])c1cccc(/C=N/N2CCN(c3ccccn3)CC2)c1,31.6µM,–,–,?,–
COc1ccc(C(=O)NNC(=O)CCC(=O)NNC(=O)c2ccc(OC)cc2)cc1,7.94µM,–,–,–,50.1µM
O=C(CSC(=S)N1CCOCC1)Nc1nc(=O)c2ccccc2s1,4µM,·,·,·,–
O=C(CCc1ccc(O)c(O)c1)NNC(=S)Nc1ccc(Br)cc1Cl,18µM,–,–,–,–
Cc1ccc(C2=NN(S(=O)(=O)c3ccccc3)C(c3ccco3)C2)cc1 (configuration not stated),–[12.7 µM],–,–,–,–
O=C(NCc1cccs1)c1csc(COCCO)n1,·,·,–,·,·
COc1ccc(-n2nc(C(=O)O)c3csc(N)c3c2=O)cc1,·,79µM,·,·,·
COc1ccc(-c2ocnc2C(=O)N2CCN(C(=O)C(c3ccccc3)c3ccccc3)CC2)cc1,50µM,–,–,–,–
Nc1ccc2c(c1)Cc1cc(N)c(Cl)cc1-2,·,45µM,–,?,·
SMILES,G9a inh,JMJD2A Tudor inh,GLS inhibitor,HP1b binding inh,BAZ2B inh
COc1ccc2c(CNCCc3ccccc3)c(C(=O)O)n(Cc3cccc(F)c3)c2c1,?,?,–,–,–
NC(=O)CC(NSc1ccccc1[N+](=O)[O-])C(=O)O (configuration not stated),?,35µM,–,–,?
Cc1ccc(C2(c3ccccc3)NC(=O)N(CC(=O)NCc3ccccc3)C2=O)cc1C (configuration not stated),–,–,–,–,–
Cc1ccc(CC(=O)NCCc2ccc(S(N)(=O)=O)cc2)cc1,–,–,–,–,–
Cc1ccc(N=Nc2ccc3ccccc3c2O)cc1,2µM,3.2µM,–,?,1.1µM
C=C(C)c1cc2c(s1)c1cnn(Cc3ccccc3F)c(=O)c1n2C,·,–,·,·,·
Cc1ccc2c(c1)c1c3n2CCCNC3CCC1 (configuration not stated),–,–,–,–,?
c1cn(CCCNC2=NCCCCC2)cn1,–,–,–,–,50µM
COc1ccc(CN2CC(=O)N(c3cc(Cl)ccc3C)C2=S)cc1OC,71µM,–,–,–,–
Cc1ccc(OCC(=O)OCCN2C(=O)c3ccccc3C2=O)cc1C,–,–,–,–,–
O=C(NC(=S)Nc1cc(Cl)ccc1N1CCOCC1)c1ccc(-c2cccc(Cl)c2)o1,–,–,–,–,–

# Bioassay records as filed in PubChem.
